49 molecules from ChEMBL document CHEMBL4808148, “HDAC6 screening dataset using tau-based substrate in an enzymatic assay yields selective inhibitors and activators” (2021) can be followed below.

Experiment [1] deals with T1, Protein deacetylase HDAC6 (Homo sapiens) (UniProt Q9UBN7).
T1 sequence (whole entry): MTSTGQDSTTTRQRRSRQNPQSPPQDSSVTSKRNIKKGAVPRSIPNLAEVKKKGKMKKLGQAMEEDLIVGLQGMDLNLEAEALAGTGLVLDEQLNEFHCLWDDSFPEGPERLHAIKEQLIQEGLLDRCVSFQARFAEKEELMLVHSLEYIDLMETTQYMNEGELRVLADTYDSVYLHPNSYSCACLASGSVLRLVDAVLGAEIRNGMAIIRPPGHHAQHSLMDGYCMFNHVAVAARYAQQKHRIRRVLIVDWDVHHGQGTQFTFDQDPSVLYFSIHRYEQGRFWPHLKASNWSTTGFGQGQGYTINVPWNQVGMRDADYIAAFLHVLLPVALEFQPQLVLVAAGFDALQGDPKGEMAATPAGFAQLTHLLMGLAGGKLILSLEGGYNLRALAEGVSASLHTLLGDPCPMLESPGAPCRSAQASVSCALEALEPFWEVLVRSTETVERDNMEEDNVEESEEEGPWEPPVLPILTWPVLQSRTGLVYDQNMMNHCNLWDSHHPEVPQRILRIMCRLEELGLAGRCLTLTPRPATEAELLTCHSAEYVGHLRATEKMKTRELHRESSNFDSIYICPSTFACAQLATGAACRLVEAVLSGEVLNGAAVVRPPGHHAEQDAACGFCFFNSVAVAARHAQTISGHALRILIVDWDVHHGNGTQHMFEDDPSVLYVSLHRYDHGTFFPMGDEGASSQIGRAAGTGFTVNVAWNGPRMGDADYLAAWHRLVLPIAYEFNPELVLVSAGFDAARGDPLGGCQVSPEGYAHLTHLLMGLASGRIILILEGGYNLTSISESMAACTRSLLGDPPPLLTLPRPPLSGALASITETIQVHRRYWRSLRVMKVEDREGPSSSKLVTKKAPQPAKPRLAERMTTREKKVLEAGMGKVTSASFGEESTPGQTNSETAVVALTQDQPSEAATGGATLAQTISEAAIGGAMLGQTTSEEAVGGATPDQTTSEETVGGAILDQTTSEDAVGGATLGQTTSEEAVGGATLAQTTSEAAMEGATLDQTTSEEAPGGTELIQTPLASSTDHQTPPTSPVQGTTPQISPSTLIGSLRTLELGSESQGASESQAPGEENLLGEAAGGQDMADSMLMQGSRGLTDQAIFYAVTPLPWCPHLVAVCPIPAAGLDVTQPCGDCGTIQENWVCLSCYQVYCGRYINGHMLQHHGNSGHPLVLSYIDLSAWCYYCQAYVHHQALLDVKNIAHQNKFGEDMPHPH
As to conditions: at 10 µM.

The target in experiment [2] is Protein deacetylase HDAC6 (Homo sapiens) (UniProt Q9UBN7). The following applies: at 10 µM. The source holds these as a separate data set.

Among all 5,600 compounds or so, about 390 (7%) showed an effect of 50% or more. The sample holds strong results, similar compounds and a random draw of the others, so the mix is not that of the screen.

Turning to `O=C(Nc1cc(C(F)(F)F)cc(C(F)(F)F)c1)Nc1c(Br)cc(Br)cc1-c1nnn[nH]1`, in experiment [1], the inhibition (commonly the relative decrease from the control value, in per cent) was 0.45%.
Still for that read-out and setting: with `Cc1ccc(C(=O)Nc2ccc(CN3CCN(C)CC3)c(C(F)(F)F)c2)cc1C#Cc1cnc2[nH]ncc2c1` the figure was 69%.
Same read-out and setting: to `CC(O)C(CO)NC(=O)C1CSSCC(NC(=O)C(N)Cc2ccccc2)C(=O)NC(Cc2ccccc2)C(=O)NC(Cc2c[nH]c3ccccc23)C(=O)NC(CCCCN)C(=O)NC(C(C)O)C(=O)N1` (centres undefined) belongs 19.6%.
Still for that read-out and setting: to `Cc1nc[nH]c1CCN` belongs 0.18%.
`Nc1nc(OCc2ccccc2)c2nc[nH]c2n1`: the inhibition in experiment [1] stood at 68.9%.
Turning to `O=C(Nc1ccccc1C(=O)Nc1ccc(CCO)cc1)c1ccc([N+](=O)[O-])cc1`, the inhibition in experiment [1] is 78.3%.
In the case of `C[C@H](CCC(=O)O)[C@H]1CC[C@H]2[C@@H]3C(=O)C[C@@H]4CC(=O)CC[C@]4(C)[C@H]3CC(=O)[C@]12C`, the inhibition in experiment [1] was -6.77%.
On the same count and under the same terms, with `CN(C)c1cccc(Oc2cnc(Nc3cccc(O)c3)nc2)c1` the figure was 30.8%.
Same read-out and setting: with `COC(=O)c1ccc2c(c1)nc(NC(=O)c1ccccc1)n2CCCc1ccccc1` the figure was -9.35%.
With MONOCTANOIN, CHEMBL6066833, the inhibition in experiment [2] was -5.59%.
For `O=C1N=C(N2CCOCC2)CN1c1ccc(Cl)cc1`, in experiment [1], the inhibition is 8.65%.
Same read-out and setting: to `CN(C)/N=N/c1ccc(C(=O)O)cc1` belongs 26.9%; to `NC(=O)c1cccc(-c2cccc(OC(=O)NC3CCCCC3)c2)c1`, 95.1%; to `Cc1nc(Cn2cnc3c2c(=O)n(C)c(=O)n3C)no1`, 24.3%.
Still for that read-out and setting: with `O=C(O)c1ccc(-c2ccc3cc(C45CC6CC(CC(C6)C4)C5)c(O)cc3c2)cc1` the figure was -6.28%; with `CN1CCN(Cc2ccc(Nc3ncc(Cl)c(Nc4ccccc4S(=O)(=O)N(C)C)n3)cc2)CC1`, 5.09%; with `C=CC(=O)N1CCC[C@@H](n2c(=O)n(-c3ccc(Oc4ccccc4)cc3)c3c(N)ncnc32)C1`, 9.93%.
Turning to `NC(=S)N/N=C/c1coc2ccccc2c1=O`, the inhibition in experiment [1] was 54.7%.
Consider `CCNC1=Nc2ccc(Cl)cc2C(C)(c2ccccc2)O1` (centres undefined), for which the inhibition in experiment [1] is 3.39%.
Same read-out and setting: with `CNC(=O)Oc1ccccc1OC(C)C` the figure was 19.4%.
With `CC(C)OC(=O)Nc1cccc(Cl)c1`, the inhibition in experiment [1] was 81%.
On to `O[C@@](Cc1nc(CC2(C(F)(F)F)CC2)c[nH]1)(c1ccc(-n2cccn2)cc1)C(F)(F)F`, for which the inhibition in experiment [1] was determined as -0.94%.
Regarding `COc1ccc2nc3c(c(N)c2c1)CCCC3`, the inhibition in experiment [1] was 14.7%.
As to NYSTATIN, CHEMBL5465559, the inhibition in experiment [2] amounted to 30.5%.
As to `N#[N+]/C=C(\[O-])CC[C@H](N)C(=O)O`, the inhibition in experiment [1] turned out to be 28.2%.
Same read-out and setting: to `COc1cccc2c1C(=O)c1c(O)c3c(c(O)c1C2=O)C[C@@](O)(C(=O)CO)C[C@@H]3O[C@H]1C[C@H](N2CCO[C@H](OC)C2)[C@H](O)[C@H](C)O1` belongs 43.2%; to `CNC(C)CC1CCCCC1` (centres undefined), -3.99%.
Still for that read-out and setting: to `O=C(O)CCCNC(=O)c1cccnc1` belongs 28.7%; to `CN(C)[C@@H](CCOc1cccc2ccccc12)c1ccccc1`, 53%.
In the case of `NC(=O)OCCCc1ccccc1`, in experiment [1], the inhibition is 15.1%.
On to `CN(CCOP(=O)(O)O)C(=N)N`, for which the inhibition in experiment [1] is 20.7%.
Still for that read-out and setting: with `O=c1[nH]c2ccccc2c(=O)n1CCCN1CCN(c2ccccc2)CC1` the figure was 8.65%.
On the same count and under the same terms, with `Oc1ccc2ccccc2c1` the figure was 57.1%.
For `CCOC(=O)c1ccc(N(C)c2csc(-c3ccccc3)n2)cc1`, the inhibition in experiment [1] amounted to 30.7%.
Take `CCCOc1ccc2c(c1)CC[C@@H]1[C@@H]2CC[C@]2(C)[C@@H](OC)CC[C@@H]12`: in experiment [1], the inhibition stood at -9.5%.
With `O=C1C=Cc2cc(Br)ccc2C1=O`, the inhibition in experiment [1] was 48.5%.
Regarding `O=C(O)CCCCCCNC1c2ccccc2CCc2ccccc21`, the inhibition in experiment [1] was 0.36%.
As to `Cc1ccccc1OCC(O)CNCCOc1ccc(C(N)=O)cc1` (centres undefined), the inhibition in experiment [1] was 0.61%.
The same measure, in the same setting: to `OCCn1cc(-c2ccc3c(c2)CC/C3=N\O)c(-c2ccncc2)n1` belongs -0.22%; to `COc1cc2c(cc1OC(C)C)[C@H](c1ccc(Cl)cc1)N(c1ccc(N(C)C[C@H]3CC[C@H](N4CCN(C)C(=O)C4)CC3)cc1)C(=O)C2`, 17.5%.
Turning to `O=C(OCCN1CCOCC1)c1cccnc1Nc1cccc(C(F)(F)F)c1`, the inhibition in experiment [1] was 62%.
The same measure, in the same setting: to `COc1cccc2c1C(=O)c1c(O)c3c(c(O)c1C2=O)C[C@@](O)(C(=O)CO)C[C@@H]3O[C@H]1C[C@H](N)[C@H](O[C@@H]2CCCCO2)[C@H](C)O1` belongs 92.2%; to `CC(C)(C)C(=O)NCCCC(=O)O`, 0.18%.
On the same count and under the same terms, to `CC(C(=O)O)c1ccc(-c2ccccc2)c(F)c1` (racemic) belongs 13.4%; to `NC(=S)N/N=C/c1ccncc1`, 22.9%; to `CN(C)c1nc(N)c(C(=O)Nc2cccnc2)nc1Cl`, 100%.
On the same count and under the same terms, with `CC1(C)CCC(C)(C)c2cc(C#Cc3ccc(C(=O)O)cc3)ccc21` the figure was -3.59%; with `CCCN(CCC)C(=O)Cc1c(-c2ccc(Cl)cc2)nc2ccc(Cl)cn12`, -6.78%.
`O=C(/C=C/c1ccc2ccccc2n1)c1ccncc1`: in experiment [1], the inhibition amounted to 91.9%.
